Bioassay records deposited in PubChem BioAssay by several laboratories.
HIF activator: HIF pathway transcriptional activators, primary screen, cell-based, U2OS HRE-luciferase, luminescence | 300,000 tested, 0.32% active | U2OS HRE-luciferase reporter; normalized: DMSO 0%, desferrioxamine 100% | activation, % at 7.5 µM (by protocol) | AID 1910, 2009;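 active = mean activation of at least 10% of the iron chelator positive control signal, with at least half of replicates also reaching 10%; inconclusive = mean and replicate majority disagree about reaching 10%; inactive = mean and most replicates under 10%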
Platelet DG rel: inhibitors of platelet dense granule secretion, primary screen, cell-based, MLPCN, human platelets; human platelet-rich plasma, SFLLRN dense granule ATP release, luminescence; 300,000 tested, 0.22% active; inhibition, %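 (compounds screened at 7.5 µM in platelet-rich plasma)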; AID 1663, 2009;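 active = mean replicate score, as percent of positive control, at or above 50; inconclusive = mean below 50 but at least one replicate at or above 50; inactive = mean and every replicate below 50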
pCIP destab: p/CIP-EGFP fusion destabilizers, primary screen, fluorescence, F442A cells; Q05BA5; 16 h; decrease of EGFP signal, % at 10 µM; 290,000 tested, 0.01% active;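 active = EGFP signal decrease of at least 30% at 10 µM or well 3 SD below plate mean, unless failing retest; inactive = the rest, including hits failing retest or dose response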
Target sequence (Q05BA5 1-1403): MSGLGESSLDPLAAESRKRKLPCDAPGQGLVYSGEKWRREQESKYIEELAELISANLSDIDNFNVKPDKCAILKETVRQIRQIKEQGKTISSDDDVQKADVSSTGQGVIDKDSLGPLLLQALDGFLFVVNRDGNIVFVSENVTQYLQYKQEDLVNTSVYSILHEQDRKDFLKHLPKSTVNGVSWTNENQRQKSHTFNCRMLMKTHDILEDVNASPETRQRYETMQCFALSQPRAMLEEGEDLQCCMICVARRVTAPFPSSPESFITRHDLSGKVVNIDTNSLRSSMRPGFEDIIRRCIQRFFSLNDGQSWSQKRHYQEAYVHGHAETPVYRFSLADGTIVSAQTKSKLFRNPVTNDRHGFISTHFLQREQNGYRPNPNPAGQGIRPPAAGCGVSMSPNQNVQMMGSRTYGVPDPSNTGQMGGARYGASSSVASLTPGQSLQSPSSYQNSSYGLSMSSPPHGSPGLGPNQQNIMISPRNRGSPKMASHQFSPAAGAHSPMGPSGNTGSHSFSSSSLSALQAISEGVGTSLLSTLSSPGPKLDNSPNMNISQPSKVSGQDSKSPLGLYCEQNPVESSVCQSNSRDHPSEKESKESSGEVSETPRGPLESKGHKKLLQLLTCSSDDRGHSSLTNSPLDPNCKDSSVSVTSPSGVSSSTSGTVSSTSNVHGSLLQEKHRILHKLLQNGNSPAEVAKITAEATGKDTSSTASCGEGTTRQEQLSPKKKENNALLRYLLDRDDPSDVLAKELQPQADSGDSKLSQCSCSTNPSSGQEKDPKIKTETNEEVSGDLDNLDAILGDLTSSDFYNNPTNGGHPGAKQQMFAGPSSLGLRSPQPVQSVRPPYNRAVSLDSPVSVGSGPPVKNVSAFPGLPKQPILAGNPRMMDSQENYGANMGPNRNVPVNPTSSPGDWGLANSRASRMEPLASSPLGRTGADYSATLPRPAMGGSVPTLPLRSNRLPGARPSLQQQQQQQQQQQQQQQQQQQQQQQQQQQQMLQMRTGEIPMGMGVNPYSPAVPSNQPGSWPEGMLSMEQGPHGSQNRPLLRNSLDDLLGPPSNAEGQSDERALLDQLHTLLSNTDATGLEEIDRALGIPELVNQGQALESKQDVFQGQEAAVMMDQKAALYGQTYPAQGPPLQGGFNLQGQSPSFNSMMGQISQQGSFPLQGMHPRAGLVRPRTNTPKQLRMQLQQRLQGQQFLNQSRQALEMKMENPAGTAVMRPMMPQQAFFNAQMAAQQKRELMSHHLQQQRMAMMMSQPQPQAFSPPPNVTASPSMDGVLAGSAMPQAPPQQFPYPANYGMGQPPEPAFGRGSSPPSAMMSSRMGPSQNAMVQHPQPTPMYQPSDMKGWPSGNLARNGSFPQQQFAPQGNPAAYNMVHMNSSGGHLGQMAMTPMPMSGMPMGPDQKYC
PolyA inhibitor: polyadenylation inhibitors in yeast reporter cells, primary screen, luminescence, S. cerevisiae. S. cerevisiae SKY197-pL101 polyadenylation reporter, beta-gal luminescence; efflux-impaired pdr1/pdr3 knockout yeast; score 100 = 6 SD above DMSO. activity score, % at 12 µM. 300,000 tested, 0.02% active;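 active = lowest replicate activity score at least 50, where 100 means six control SD above control mean; inconclusive = lowest score under 50 but half or more replicates reach 50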;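 also: yeast exposed to compound for 9 h at 30 °C; higher score means more reporter readthrough which indicates perturbed polyadenylation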
AHR act: AHR activators, primary screen, cell-based, luminescence, luciferase reporter, human; Aryl hydrocarbon receptor (Homo sapiens), P35869; AHR-responsive luciferase reporter cells; activation, % at 5 µM; 320,000 tested, 2.5% active; AID 2796, 2010; in the data active = activation above about 47%
Each line names hits and unclear results; the compound was inactive in the other large screens. Only some compounds are listed: those with a hit (about 2.8% of all), similar ones and a draw of the others.

O=C(NNc1nc2c(F)cccc2s1)c1cc(=O)c2ccccc2o1	AHR act 79.7
Cc1cc(C)nc(SCC(=O)c2c(N)n(C)c(=O)n(C)c2=O)n1	AHR act 50
CCOc1ccccc1Nc1nc2ccccc2[nH]1	AHR act 50
Cn1c(SCC(=O)Nc2ccccc2)nc2c([nH]c3ccccc32)c1=O	AHR act 53
O=C(CC12CC3CC(CC(C3)C1)C2)NCC(c1ccc(F)cc1)N1CCOCC1 (stereo unspecified)	none
O=C(NC1=NCCS1)c1ccccc1F	none (no result: pCIP destab)
CC(=O)OCC(=O)Nc1ccccc1C	none
C/C(=N\NC(=O)c1nnn(-c2nonc2N)c1-c1ccc2c(c1)OCO2)c1ccccc1	none
COc1ccc(-n2c(Cc3cccn3C)nnc2SCC(=O)NCc2ccco2)cc1	AHR act 66
O=c1c2[nH]c3ccc(F)cc3c2nc2n1CCCS2	AHR act 71
C=CCn1c(=N)n(CC(=O)c2ccc(Br)s2)c2ccccc21	AHR act 80
COc1ccc(-c2nc(C#N)c(NC(C)c3ccccc3)o2)cc1OC (stereo unspecified)	Platelet DG rel 70
CCc1ccc(-c2cn(C3CCCCC3)c(=S)[nH]2)cc1	AHR act 63
COc1ccc(Nc2nc(-c3cccs3)cs2)c(OC)c1	AHR act 109.3
Cc1ccc(C)c(CSc2nc3[nH]ncc3c(=O)[nH]2)c1	AHR act 48
Cc1cc(Nc2ccccc2)cc(=O)n1C	HIF activator 41.1 (no result: pCIP destab)
N#Cc1cccnc1Nc1ccc(Cl)cc1	AHR act 55
O=C(CCC(=O)N1CCN(S(=O)(=O)c2ccc(Cl)cc2)CC1)Nc1cccc(Br)c1	none
Cc1cc(C)nc(-n2nc(C)c(C3(O)C(=O)Nc4ccccc43)c2N)n1 (stereo unspecified)	AHR act 56
c1ccc(N/N=C(\Cc2ncc[nH]2)c2ccccc2)cc1	none
CCn1nc(C)cc1C(=O)N1CCCC(N(C)CCc2ccc(OC)c(OC)c2)C1 (stereo unspecified)	none
Nc1ccc(Oc2ccc3nc(-c4ccccc4)c(-c4ccc([N+](=O)[O-])cc4)nc3c2)cc1	none
CCc1ccc(C(=O)CSC2=C(C#N)C(c3ccco3)C(C(C)=O)=C(C)N2)cc1 (stereo unspecified)	none
Clc1ccc(-c2csc(N/N=C/c3ccc4c(c3)OCO4)n2)cc1	AHR act 63.3
Cc1nnc(SCC(=O)NC2CCCC2)n1C(C)C	none
CCOc1ccccc1C(=O)Nc1ccc2c(c1)C(=O)NC2=O	AHR act 47
Cc1cc(C)c(-c2cc(NC(=O)CSc3nncn3C)n(-c3ccccc3)n2)cc1C	AHR act 64.4
Cc1cc(C)cc(C(=O)N2CCN(c3ccccn3)CC2)c1	none
CCN(CCn1cccn1)Cc1ccccc1OCC(O)CN1CCc2ccccc2C1 (stereo unspecified)	none
CC1=Nc2ccccc2N=C(NC(=O)/C=C/C(=O)O)C1c1ccccc1 (stereo unspecified)	none
NNC(=O)c1sc(-c2ccc(Cl)cc2)cc1N	AHR act 48
COc1ccccc1N1CCN(C(=O)CCNS(=O)(=O)c2cc(Br)cnc2N)CC1	none (no result: HIF activator)
[O-][n+]1c2ccccc2c2n1CCCN=C2c1ccc(Cl)cc1	AHR act 51.0 (no result: pCIP destab)
COc1ccccc1-c1cc(C(=O)N2CCc3ccccc3C2)c2ccccc2n1	none
Fc1ccc(-c2cn3cc(C(F)(F)F)cc(Cl)c3n2)cc1	none
CC(C)(C)n1c(O)c2ccc(C(=O)N=NC(=O)c3ccccc3)cc2c1O	none
CC(C)c1nnc(NC(=O)C2CCCN2C(=O)Nc2cccc(Cl)c2)s1 (stereo unspecified)	none
CN(C)c1ccc(-c2nc3ccccc3c(=O)[nH]2)cc1	Platelet DG rel inconclusive
CC1Cc2ccccc2N1C(=O)COC(=O)c1ccc([N+](=O)[O-])o1 (stereo unspecified)	none (no result: HIF activator, Platelet DG rel, pCIP destab, PolyA inhibitor)
CC1(C)CC(=O)C2=C(C1)Nc1cc(Cl)ccc1S2	AHR act 53
CC(C)CCN1C(=O)c2cccc3c(N)ccc(c23)C1=O	AHR act 65 (no result: pCIP destab)
O=[N+]([O-])c1ccc(Cl)c(S(=O)(=O)Nc2ccc(-c3ccc(N4CCOCC4)nn3)cc2)c1	none (no result: pCIP destab)
N#C/C(=C\c1c[nH]c2ccccc12)c1nnc2n1CCCCC2	Platelet DG rel inconclusive
c1ccc(CSC2=NNC(c3ccccn3)S2)cc1 (stereo unspecified)	HIF activator 14
Cc1ccc2cc3c(nc2c1)N(c1ccccc1)CC3	AHR act 66.5
CCOC(=O)C(=Cc1ccc(OCc2ccc([N+](=O)[O-])cc2)c(OC)c1)C(=O)OCC	HIF activator 11
CCOC(=O)c1c(NC(=O)/C=C/c2ccc3c(c2)OCO3)sc(C)c1CC	Platelet DG rel 54
COc1cccc(C(=O)O/N=C(\N)c2ccc(C)cc2)c1	AHR act 68
COc1ccc(S(=O)(=O)NNC(=O)Nc2ccc(F)cc2F)c(OC)c1	none
N/C(=N\OC(=O)c1cccs1)c1ccc(Cl)cc1	HIF activator 12
Cc1ccc(-c2nc(SCC(=O)NCC3CCCO3)c(-c3ccc(C)cc3)[nH]2)cc1 (stereo unspecified)	AHR act 54
O=C(CSc1nc2ccccc2[nH]1)Nc1ccccc1F	none (no result: HIF activator)
Cc1cc(C)c[n+](C(C)C(=O)c2ccc(Cl)cc2)c1 (stereo unspecified)	none
O=S(=O)(c1ccccc1)N(CC(O)Cn1c2ccccc2c2ccccc21)c1ccccc1 (stereo unspecified)	AHR act 64
CC(C)OP(=O)(OC(C)C)C(C)NC(=O)Cc1ccccc1 (stereo unspecified)	none
COc1cc(NC(=O)c2cccc(Cl)c2)c(OC)cc1NC(=O)CN1CCOCC1	AHR act 63.1
NC1=NC(=O)C(Cc2ccc(Br)cc2)S1 (stereo unspecified)	none
O=C(CCCOc1ccc(Cl)cc1Cl)N/N=C/c1ccccc1O	HIF activator 11
O=C(Nc1ccc2c(c1)OCO2)c1cnccn1	AHR act 66
O=C(NNC1=Nc2ccccc2SC1)c1cccc([N+](=O)[O-])c1	AHR act 48.5
CCn1c(SCC(=O)NCc2ccccc2)nc2ccccc2c1=O	none
O=C(NNC(=O)c1c(F)cccc1F)c1sccc1-n1cccc1	none
Oc1ccc(CCNc2ncnc3ccc(Cl)cc23)cc1	none
CC(=O)N1CC(C)Sc2ccc(S(=O)(=O)NCCc3cccc(C)c3)cc21 (stereo unspecified)	none
CCCCCCCCC[n+]1cccc2c3ccccc3ccc21	Platelet DG rel 87
CCOc1nc(Nc2ccc(Cl)cc2)nc(OCC)n1	none
N/C(=N\OC(=O)Cc1ccccc1[N+](=O)[O-])c1ccncc1	none
CN1C(=O)c2ccc(Oc3ccccc3)cc2C1=O	none (no result: pCIP destab)
O=C(NCc1ccc(Cl)cc1)c1n[nH]c([N+](=O)[O-])c1Cl	none
COc1ccc(NS(=O)(=O)c2ccc(C(=O)N3CCC(C)CC3)cc2)cc1	none (no result: HIF activator, Platelet DG rel, pCIP destab, PolyA inhibitor)
